# Only some compounds are listed: those with a hit (about 8% of all), similar ones and a draw of the others.
# KB-V1 cytotox: qHTS assay for MDR1-selective chemotherapeutics: Primary screen using the drug-selected MDR subline cells KB-V1; Potency, µM (highest dose often 46.1 µM), usual class: cytotoxic; AID 1347076, 2019; 400,000 compounds, 3.4% hits; KB-V1 MDR cells viability, CellTiter-Glo, 72 h; further: on the % scale 0 is the no-effect control and ±100 the full control effect; nearly all actives have a fitted effect of over 60% in size
#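 Compound-treated KB-V1 multidrug-resistant cells, 72 h, 37 degrees C; viability by CellTiter-Glo. Fitted qHTS curves give the values.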
# KB-3-1 tox: qHTS assay for MDR1-selective chemotherapeutics: Primary screen using the parental adenocarcinoma cell KB-3-1 | KB-3-1 viability, CellTiter-Glo ATP luminescence, 72 h | Potency, µM (titrated, usually from 46.1 µM), hits mostly cytotoxic | 400,000 compounds, 1.4% hits | AID 1347075, 2019; further: on the % scale 0 is the no-effect control and ±100 the full control effect; nearly all actives have a fitted effect of over 60% in size
#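 Here the drug-naive KB-3-1 line serves as comparator for MDR sub-line selectivity; cells received compound titrations, 72 h at 37 °C, then CellTiter-Glo readout.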
# HT1080 IDH1KD tx: qHTS for induction of synthetic lethality in tumor cells producing 2HG: qHTS for the HT-1080-IDH1KD cell line; 360,000 compounds, 2% hits; HT-1080 IDH1 knockdown viability, ATP luminescence, 48 h; Potency, µM (series often up to 46.1 µM), inactives show top-dose activity, negative = toxicity, usual class: cytotoxic;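 further: 0% = DMSO wells and -100% = cell-free medium wells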
#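 Luminescent ATP read-out (CellTiter-Glo, 10 min at room temperature) after 48 h compound exposure at 37 °C gave viability of IDH1-knockdown HT-1080 cells. Activity was normalised to DMSO and cell-free wells, then fitted as concentration-response curves.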
# MCF10A rerep: A quantitative high throughput screen for small molecules that induce DNA re-replication in MCF 10a normal breast cells | 350,000 compounds, 2.9% hits | AID 624296, 2012 | MCF 10A DNA re-replication, Hoechst nuclear intensity, 48 h | Potency, µM (highest dose often 46.1 µM), without a hit: at the top dose activity, positive = re-replication, most hits filed as activators; further: % of control where 0% means no effect; nearly all actives have a fitted effect of over 50% in size
# HT1080-NT tox: qHTS for induction of synthetic lethality in tumor cells producing 2HG: qHTS for the HT-1080-NT fibrosarcoma cell line | HT-1080-NT fibrosarcoma viability, CellTiter-Glo ATP luminescence, 48 h | Potency, µM (series often up to 46.1 µM), without a hit: at the top dose activity, negative = less viability, actives largely listed as cytotoxic | 360,000 compounds, 1.6% hits;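 further: NT is the 2HG producing partner of a matched IDH1 knockdown line; 0% = DMSO-treated cells and -100% = media-only wells without cells; nearly all actives have a fitted effect of over 55% in size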
#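 Compounds were tested in concentration-response format on HT-1080-NT cells for 48 hours at 37 degrees C. Cell viability came from CellTiter-Glo luminescence; curves were classified by r2, response magnitude and activity.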
# SW480 rereplic: A quantitative high throughput screen for small molecules that induce DNA re-replication in SW480 colon adenocarcinoma cells | SW480 DNA re-replication, Hoechst DNA content imaging, 48 h | 340,000 compounds, 1.8% hits | Potency, µM (titrated, usually from 46.1 µM), without a hit: at the highest dose re-replication activation, most hits filed as activators; further: % of control where 0% means no effect; nearly all actives have a fitted effect of over 55% in size
#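 Quantitative HTS format with DMSO vehicle controls; 48 hr drug incubation at 37 C, then 40 min Hoechst staining and scanning imager measurement at 405 nm excitation.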
# * marks the source's active call; other numbers are inactive results; i = inactive; ? = inconclusive; / = no result shown; [ ] = remark or other dose. The call rests on the fitted dose curve; in most records, active means well fitted curve in the direction sought with a large enough effect; inconclusive means small, poorly fitted or top-dose-only effect, or another doubt; inactive means no such curve, though single readings can be large; an effect the other way counts as inactive or inconclusive. Potency means the concentration at half of the fitted maximal effect.
SMILES,KB-V1 cytotox,KB-3-1 tox,HT1080 IDH1KD tx,MCF10A rerep,HT1080-NT tox,SW480 rereplic
COc1ccc(CC(N)c2csc(Nc3cccc(OC)n3)n2)cc1 (stereo not given),?,i,-25%,/,26µM*,/
Cc1csc(SCC(=O)Nc2nc(-c3ccccc3)cs2)n1,i,i,6%,4%,13%,-2%
Cc1ccccc1C(=O)NNc1ccc(-c2csnn2)cc1,i,i,8.2µM*,18µM*,?,3%
O=C1NC(c2ccc(Cl)cc2)Nc2ccccc21 (stereo not given),i,i,5%,-41%,-7%,-9%
COc1ccc(CNC(=O)Nc2ccccc2)cc1,i,i,5%,1%,1%,17%
Cc1cccn2c(=O)c3cc(C(=O)NCc4ccc(F)cc4)c(=N)n(CCCN4CCOCC4)c3nc12,i,i,-6%,?,-24%,8.2µM*
CCOc1ccccc1NC(=O)CCNC(=O)c1ccc(Cl)cc1,?,i,14%,-6%,24%,-1%
CCOc1ccc(S(=O)(=O)N2CCN=C2c2ccccc2)cc1,12µM*,?,-27%,21µM*,?,7.3µM*
CCCCCCCCCCCC(CC1OC(=O)C1CCCCCC)OC(=O)C(CC(C)C)NC=O (stereo not given),/,/,/,5.3µM*,/,13%
NC(=S)N/N=C/c1c(O)c(Br)cc2oc3c(c12)CCCC3,?,21µM*,-23%,?,-22%,18µM*
CC(=O)NC(c1ccc(N(C)C)cc1)c1cc(Cl)c2cccnc2c1O (stereo not given),?,3.3µM*,?,/,?,/
CCc1nnc(N/N=C/c2ccc(O)c(OC)c2)n1N,i,i,-11%,?,-28%,?
Cc1ccc(OCC(=O)N2CC(C)CC(C)C2)c([N+](=O)[O-])n1 (stereo not given),i,i,9%,-2%,9%,-5%
NC(=O)C1CCN(C(=O)C(Cc2ccccc2)NC(=O)c2ccccc2)CC1 (stereo not given),i,i,10%,27%,-1%[9.24 µM],21µM*
CN(CC(=O)Nc1ccc(F)c(F)c1F)C(=O)CC1CCCCC1,15µM*,i,-9%,-5%,-3%,-7%
CCc1ccc(OCCNC(=O)c2ccccc2SCc2ccc(F)cc2)cc1,18µM*,i,-1%,?,-6%,-8%
O=C(Nc1nc2ccccc2[nH]1)C1CC1,10µM*,?,?,18µM*,?,21µM*
Cc1cc(-c2nc3cc(F)ccc3s2)ccc1N,18µM*,?,-32%,10µM*,-10%,18µM*
Cc1oc(-c2ccc(C(=O)NCCC(C)C)cc2)nc1CN1CCc2ccccc21,?,7.3µM*,/,/,/,/
Cc1cc(C(=O)Nc2nc3c(s2)CCCC3)no1,16µM*,i,11%,0%,0%,2%
COc1ccc(CCNC(=O)COC(=O)c2cncc(Br)c2)cc1OC,i,i,-2%,-3%,4%,-6%
CCN(CC)S(=O)(=O)c1cc(NC(=O)c2ccccc2OCc2c(C)noc2C)ccc1C,7.3µM*,i,-10%,9%,-7%,-5%
O=C(NC(c1ccc(Cl)cc1)c1cnccn1)C1CCN(CCOc2ccc(F)cc2)CC1 (stereo not given),i,i,?,/,?,/
O=C1C2C(c3ccccc3)=NN(c3ccccc3)C2C(=O)N1c1ccccc1 (stereo not given),i,i,12%,?,20%,1%
COC(=O)Nc1ccc(S(=O)(=O)N2CCCc3ccccc32)cc1,1.2µM*,1.5µM*,1.4µM*,8.2µM*,8.9µM*,1.6µM*
SMILES,KB-V1 cytotox,KB-3-1 tox,HT1080 IDH1KD tx,MCF10A rerep,HT1080-NT tox,SW480 rereplic
COc1c(Cl)cccc1-c1cn2ccccc2n1,12µM*,i,?,-4%,?,-40%
CCCCC(=O)Nc1ccc(Br)cn1,i,i,9%,-7%,2%,-6%
COCCNC(=O)C1(C)Cc2c(-c3cccc(C(N)=O)c3)ccnc2O1 (stereo not given),i,i,2%,/,12%,/
O=c1c2ccccc2sn1-c1ccc(Cl)cc1Cl,15µM*,?,?,/,-21%,/
CC#Cc1cc2c(cc1O)CCC1C2CCC2(C)C(O)CCC12 (stereo not given),?,2.6µM*,?,8.2µM*,8.2µM*,9.2µM*
Cc1cc(C)c2ccc(Cl)cc2n1,i,i,11%,4%,5%,-16%
CCCc1ccc(OCc2ccc(C(=O)N3CCN(c4ccccn4)CC3)o2)c(OC)c1,3.7µM*,i,?,9.2µM*,?,12%
COc1ccccc1-c1nnc(N)s1,i,i,2%,-1%,0%,1%
Cn1c(=O)c(NCCc2ccccc2)c2c3c(cccc31)C(=O)c1ccccc1-2,i,i,-29%,5.8µM*,-15%,18µM*
COc1ccc(-c2cc(OC(=O)c3ccccc3Cl)c3c(C)oc(C)c3c(=O)c2)cc1OC,i,i,/,/,/,/
CC(=O)c1cccc(NC(=O)Cn2c(=O)oc3cc(S(=O)(=O)NCc4ccccc4)ccc32)c1,i,i,/,/,/,/
